Assay results from PubChem BioAssay (EPA / NIEHS).
Activity calls are given as the source filed them. Rule for the calls: active = hit-call score of the fitted dose curve at least 0.9, where 1 is the maximum; inactive = score below 0.9.

Tests used:
[1] = read-out: flavin-containing dimethylaniline monooxygenases 3 (FMO3), FMO3 (gene 2328); test: LTEA_HepaRG_FMO3: Life Technologies and Expression Analysis (LTEA) Assay for flavin-containing dimethylaniline monooxygenases 3 (FMO3) using HepaRG (AID 2283453); conditions: mRNA level, 48 h; actives raise or lower the signal
Summary of the method: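 FMO3 transcript quantified by TaqMan qRT-PCR against three housekeeping genes after 48 h chemical exposure of HepaRG cells. Eight-point half-log series, top 100 uM, 0.5% DMSO vehicle; phenobarbital 1mM induction control; up- or down-regulation fitted.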

[2] = read-out: Cytochrome P450 (CYP1A1), CYP1A1 (gene 1543); test: LTEA_HepaRG_CYP1A1: Life Technologies and Expression Analysis (LTEA) Assay for Cytochrome P450 (CYP1A1) using HepaRG (AID 2283454); conditions: mRNA level, 48 h; actives raise or lower the signal
Summary of the method: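 Differentiated human HepaRG cells, after 48 h plating, exposed in duplicate for 48 h in serum-free induction medium to 8 half-log concentrations up to 100 uM in 0.5% DMSO. CYP1A1 mRNA by qRT-PCR, normalized to ACTB/GAPDH/POLR2A; bidirectional fit versus DMSO.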

[3] = read-out: CFLAR gene, CFLAR (gene 8837); test: LTEA_HepaRG_CFLAR: Life Technologies and Expression Analysis (LTEA) Assay for CFLAR gene using HepaRG (AID 2283455); conditions: mRNA level, 48 h; actives raise or lower the signal
Summary of the method: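 Transcript level by qRT-PCR (normalized to ACTB, GAPDH and POLR2A) after 48 h chemical exposure of HepaRG cells, top concentration 100 uM with half-log steps, 0.5% DMSO vehicle, duplicates; fitted bidirectionally against DMSO baseline.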

[4] = read-out: Forkhead box O1 (FOXO1), FOXO1 (gene 2308); test: LTEA_HepaRG_FOXO1: Life Technologies and Expression Analysis (LTEA) Assay for Forkhead box O1 (FOXO1) using HepaRG (AID 2283456); conditions: mRNA level, 48 h; actives raise or lower the signal
Summary of the method: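 FOXO1 transcript quantified by qRT-PCR after 48 h chemical exposure (top 100 uM, half-log steps, 0.5% DMSO) of HepaRG cells, housekeeping-normalized (ACTB/GAPDH/POLR2A). Changes fitted in both directions relative to vehicle.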

[5] = read-out: growth arrest and DNA damage 45 (GADD45A), GADD45A (gene 1647); test: LTEA_HepaRG_GADD45A: Life Technologies and Expression Analysis (LTEA) Assay for growth arrest and DNA damage 45 (GADD45A) using HepaRG (AID 2283458); conditions: mRNA level, 48 h; actives raise or lower the signal
Summary of the method: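 Transcript induction or loss, quantified by TaqMan qRT-PCR against three housekeeping genes, is the read-out. HepaRG cells received chemicals for 48 h across eight half-log concentrations from 100 uM in 0.5% DMSO; gain and loss fitted relative to DMSO.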

[6] = read-out: Forkhead box O3 (FOXO3), FOXO3 (gene 2309); test: LTEA_HepaRG_FOXO3: Life Technologies and Expression Analysis (LTEA) Assay for Forkhead box O3 (FOXO3) using HepaRG (AID 2283459); conditions: mRNA level, 48 h; actives raise or lower the signal
Summary of the method: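 FOXO3 transcript measured by qRT-PCR (normalized to ACTB, GAPDH, POLR2A) after 48 h exposure of HepaRG cells in serum-free induction medium. Duplicates, eight half-log concentrations up to 100 uM, 0.5% DMSO; gain or loss fitted against DMSO.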

[7] = read-out: ABC Transporter (ABCB1), ABCB1 (gene 5243); test: LTEA_HepaRG_ABCB1: Life Technologies and Expression Analysis (LTEA) Assay for ABC Transporter (ABCB1) using HepaRG (AID 2283460); conditions: mRNA level, 48 h; actives raise or lower the signal
Summary of the method: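 ABCB1 transcript level measured by TaqMan qRT-PCR against three housekeeping genes after 48 h chemical exposure of differentiated HepaRG cells. Top concentration 100 uM, half-log steps, eight points, 0.5% DMSO vehicle; bidirectional fit relative to DMSO.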

[8] = read-out: growth arrest and DNA damage 45 (GADD45B), GADD45B (gene 4616); test: LTEA_HepaRG_GADD45B: Life Technologies and Expression Analysis (LTEA) Assay for growth arrest and DNA damage 45 (GADD45B) using HepaRG (AID 2283461); conditions: mRNA level, 48 h; actives raise or lower the signal
Summary of the method: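 Differentiated human HepaRG cells in serum-free induction medium exposed 48 h in duplicate to eight concentrations, top 100 uM, half-log steps, 0.5% DMSO. GADD45B mRNA by TaqMan qRT-PCR, normalized to ACTB, GAPDH, POLR2A; bidirectional fit versus DMSO.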

[9] = read-out: ABC Transporter (ABCC3), ABCC3 (gene 8714); test: LTEA_HepaRG_ABCC3: Life Technologies and Expression Analysis (LTEA) Assay for ABC Transporter (ABCC3) using HepaRG (AID 2283462); conditions: mRNA level, 48 h; actives raise or lower the signal
Summary of the method: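 Differentiated human HepaRG cells exposed 48 h in serum-free induction medium, 0.5% DMSO vehicle, 8-point half-log series to 100 uM in duplicate. ABCC3 mRNA by qRT-PCR, normalised to ACTB, GAPDH, POLR2A; bidirectional fit vs DMSO.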

[10] = read-out: ABC Transporter (ABCB11), ABCB11 (gene 8647); test: LTEA_HepaRG_ABCB11: Life Technologies and Expression Analysis (LTEA) Assay for ABC Transporter (ABCB11) using HepaRG (AID 2283463); conditions: mRNA level, 48 h; actives raise or lower the signal
Summary of the method: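 ABCB11 transcript levels quantified by TaqMan qRT-PCR against three housekeeping genes after 48 h chemical exposure of HepaRG cultures. Concentrations up to 100 uM in half-log steps, 0.5% DMSO vehicle; both induction and suppression scored.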

[11] = read-out: ABC Transporter (ABCC2), ABCC2 (gene 1244); test: LTEA_HepaRG_ABCC2: Life Technologies and Expression Analysis (LTEA) Assay for ABC Transporter (ABCC2) using HepaRG (AID 2283464); conditions: mRNA level, 48 h; actives raise or lower the signal
Summary of the method: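 Differentiated HepaRG cells in serum-free induction medium exposed 48 h to eight half-log concentrations up to 100 uM, 0.5% DMSO, in duplicate. ABCC2 mRNA measured by qRT-PCR (TaqMan, Fluidigm), normalized to ACTB, GAPDH and POLR2A. Fitted in both directions against DMSO.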

[12] = read-out: Broad substrate specificity ATP-binding cassette transporter ABCG2 (Homo sapiens) (UniProt Q9UNQ0); test: LTEA_HepaRG_ABCG2: Life Technologies and Expression Analysis (LTEA) Assay for ABC Transporter (ABCG2) using HepaRG (AID 2283465); conditions: mRNA level, 48 h; actives raise or lower the signal
Summary of the method: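 ABCG2 transcript was quantified by TaqMan qRT-PCR against three housekeeping genes in HepaRG cells. Cells were treated in duplicate for 48 h across an 8-point half-log series up to 100 uM, with 0.5% DMSO vehicle. Gain or loss versus DMSO was fit.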

[13] = read-out: ATP-citrate lyase (ACLY), ACLY (gene 47); test: LTEA_HepaRG_ACLY: Life Technologies and Expression Analysis (LTEA) Assay for ATP-citrate lyase (ACLY) using HepaRG (AID 2283466); conditions: mRNA level, 48 h; actives raise or lower the signal
Summary of the method: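 ACLY mRNA quantified by qRT-PCR on Fluidigm arrays against three housekeeping genes, after 48 h chemical treatment of HepaRG cells (top concentration 100 uM, half-log steps, 0.5% DMSO vehicle). Up- or down-regulation fitted relative to DMSO.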

[14] = read-out: Peroxisomal acyl-coenzyme A oxidase 1 (ACOX1) gene, ACOX1 (gene 51); test: LTEA_HepaRG_ACOX1: Life Technologies and Expression Analysis (LTEA) Assay for Peroxisomal acyl-coenzyme A oxidase 1 (ACOX1) gene using HepaRG (AID 2283467); conditions: mRNA level, 48 h; actives raise or lower the signal
Summary of the method: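 ACOX1 transcript levels were quantified by TaqMan qRT-PCR against three housekeeping genes after 48 h chemical exposure of differentiated human HepaRG cells. Exposure used eight half-log steps topping at 100 uM, 0.5% DMSO vehicle, in duplicate. Bidirectional curve fits were made relative to DMSO.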

[15] = read-out: Alkaline Phosphatase, Placental (ALPP) gene, ALPP (gene 250); test: LTEA_HepaRG_ALPP: Life Technologies and Expression Analysis (LTEA) Assay for Alkaline Phosphatase, Placental (ALPP) gene using HepaRG (AID 2283468); conditions: mRNA level, 48 h; actives raise or lower the signal
Summary of the method: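 HepaRG cells plated 48 h, then exposed in duplicate for 48 h in serum-free induction medium to 8-point half-log series from 100 uM in 0.5% DMSO. ALPP mRNA by TaqMan qRT-PCR, normalized to ACTB/GAPDH/POLR2A; bidirectional fit versus DMSO.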

[16] = read-out: Bcl-2 (BAD) gene, BAD (gene 572); test: LTEA_HepaRG_BAD: Life Technologies and Expression Analysis (LTEA) Assay for Bcl-2 (BAD) gene using HepaRG (AID 2283469); conditions: mRNA level, 48 h; actives raise or lower the signal
Summary of the method: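 Read-out: qRT-PCR of BAD mRNA, normalized to three housekeeping genes. Human HepaRG cultures got 48 h chemical exposure in 0.5% DMSO, duplicate eight-point half-log series topping at 100 uM. Gain or loss of signal fitted versus DMSO vehicle.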

[17] = read-out: Bcl-2 (BAX) gene, BAX (gene 581); test: LTEA_HepaRG_BAX: Life Technologies and Expression Analysis (LTEA) Assay for Bcl-2 (BAX) gene using HepaRG (AID 2283470); conditions: mRNA level, 48 h; actives raise or lower the signal
Summary of the method: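 Cells were thawed, plated for 48 h, moved to serum-free induction medium and dosed for 48 h (highest concentration 100 uM, half-log steps, 0.5% DMSO). Total RNA was then analysed for BAX expression by qRT-PCR.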

[18] = read-out: adenosine kinase (ADK) gene, ADK (gene 132); test: LTEA_HepaRG_ADK: Life Technologies and Expression Analysis (LTEA) Assay for adenosine kinase (ADK) gene using HepaRG (AID 2283471); conditions: mRNA level, 48 h; actives raise or lower the signal
Summary of the method: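 Read-out is ADK transcript level measured by qRT-PCR and normalised to three housekeeping genes. Cells are human HepaRG, dosed for 48 h at up to 100 uM in 0.5% DMSO. Gain or loss of signal is fitted against DMSO controls.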

[19] = read-out: Alpha-fetoprotein (AFP) gene, AFP (gene 174); test: LTEA_HepaRG_AFP: Life Technologies and Expression Analysis (LTEA) Assay for Alpha-fetoprotein (AFP) gene using HepaRG (AID 2283472); conditions: mRNA level, 48 h; actives raise or lower the signal
Summary of the method: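 Chemicals were tested on differentiated HepaRG cells for 48 hours at eight concentrations up to 100 uM, with 0.5% DMSO as vehicle. AFP expression was then quantified by qRT-PCR and analyzed for gain or loss relative to DMSO.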

[20] = CEETOX_H295R_TESTO: CeeTox H295R High-throughput Steroidogenesis Assay for Testosterone (TESTO) (AID 2283457); conditions: actives raise or lower the signal
Summary of the method: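 H295R adrenal cells, passage ≤10, exposed to chemicals for 48 h. Testosterone in medium measured by MTBE extraction and HPLC-MS/MS against a 7-point standard curve. Bidirectional fit versus DMSO; MTT viability checked in the same wells.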

Measured: AC50

Chain of Broad substrate specificity ATP-binding cassette transporter ABCG2 (Homo sapiens) (Q9UNQ0 whole entry, looked up): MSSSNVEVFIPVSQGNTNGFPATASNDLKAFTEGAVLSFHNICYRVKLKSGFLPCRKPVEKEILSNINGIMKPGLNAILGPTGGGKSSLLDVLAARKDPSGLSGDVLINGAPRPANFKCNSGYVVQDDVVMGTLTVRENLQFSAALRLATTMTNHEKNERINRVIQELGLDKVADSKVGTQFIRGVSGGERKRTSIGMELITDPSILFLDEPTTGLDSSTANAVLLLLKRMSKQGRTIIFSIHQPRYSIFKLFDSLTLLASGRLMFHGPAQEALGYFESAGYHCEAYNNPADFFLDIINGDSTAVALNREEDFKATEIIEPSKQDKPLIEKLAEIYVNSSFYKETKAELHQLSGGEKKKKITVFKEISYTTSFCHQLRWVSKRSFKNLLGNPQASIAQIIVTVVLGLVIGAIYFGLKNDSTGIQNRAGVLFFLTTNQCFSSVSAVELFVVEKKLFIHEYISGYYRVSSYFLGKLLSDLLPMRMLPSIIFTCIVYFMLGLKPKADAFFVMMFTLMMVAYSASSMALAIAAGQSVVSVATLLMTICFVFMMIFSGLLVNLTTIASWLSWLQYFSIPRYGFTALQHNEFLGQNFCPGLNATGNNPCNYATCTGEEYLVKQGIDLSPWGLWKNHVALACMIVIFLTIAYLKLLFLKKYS

CCOCN(C(=O)CCl)c1c(C)cccc1CC
active: [1] 78.7 µM | [2] 50 µM | [8] 75.5 µM | [10] 82.5 µM | [14] 78.9 µM | [19] 93.3 µM
not listed: [20]
inactive: all other assays above

C[C@H]1[C@H](c2ccc(Cl)cc2)SC(=O)N1C(=O)NC1CCCCC1
inactive: [3] | [20] | [6] | [9] | [11] | [14] | [16] | [18]
active: [1] 75 µM | [2] 14.9 µM | [4] 83.2 µM | [5] 75.8 µM | [7] 32.8 µM | [8] 82.2 µM | [10] 76.5 µM | [12] 39.7 µM | [13] 79.7 µM | [15] 32.1 µM | [17] 77.2 µM | [19] 36.7 µM

O=C(O)CCCOc1ccc(Cl)cc1Cl
active: [2] 50.8 µM | [12] 11.6 µM | [13] 50.8 µM | [14] 20.5 µM | [18] 50.8 µM
not listed: [20]
inactive: all other assays above
